In ChEMBL document CHEMBL1157539, “Thousands of chemical starting points for antimalarial lead identification” (Nature, 2010) one finds Inhibition data, which are given here for 30 compounds.

What all share (assay type): functional
For test [1], the system named is Plasmodium falciparum. The test is described as follows: GSK_TCMDC: Inhibition of Plasmodium falciparum 3D7 in whole red blood cells, using parasite LDH activity as an index of growth. Test compounds present at 2uM.
The subject of test [2] is Plasmodium falciparum. The test is described as follows: GSK_TCMDC: Inhibition of Plasmodium falciparum Dd2 in whole red blood cells, using parasite LDH activity as an index of growth. Test compounds present at 2uM.
For test [3], the system named is HepG2. The test is described as follows: GSK_TCMDC: Percent inhibition of human HepG2 cell line. Test compounds present at 10uM.

For orientation: Inhibition means the drop in the measured response relative to a control, in per cent.

As to `COc1cc(C)nc2ccc(NC(=O)c3ccc(C(=O)Nc4ccc5nc(C)cc(OC)c5c4)cc3)cc12`, the Inhibition in test [1] is recorded as 96%; in test [2] it was 72%; in test [3], 27%.

`Cc1ccc2nc(-c3ccc(C(=O)NC4CCN(Cc5ccccc5)CC4)s3)[nH]c2c1`: the Inhibition in test [1] is reported as 97%; in test [2], 83%; in test [3], 13%.

Take `Cc1cc(N[C@@H](Cc2ccccc2)C(=O)NCc2cccs2)nc(Nc2ccccc2)n1.O=C(O)C(F)(F)F`: the Inhibition is given as 96% in test [1], 36% in test [2] and 3% in test [3].

Take `COc1ccc(NC(=O)CCNc2cc(C)nc(NCCc3ccc(F)cc3)n2)cc1.O=C(O)C(F)(F)F`: the Inhibition in test [1] came out at 98%; in test [2], 3%; in test [3], 27%.

`CCOC(=O)C1CCN(CCOc2cc(NC(=O)/C=C/c3ccccc3Cl)ccc2Br)CC1.O=C(O)C(=O)O`: the Inhibition in test [1] is given as 87%; in test [2], 29%; in test [3], 6%.

Take `CN(C)CCNC(=O)c1ccc2c(c1)ncn2-c1cc(OCc2ccccc2C(F)(F)F)c(C(N)=O)s1.CN(C)CCNC(=O)c1ccc2ncn(-c3cc(OCc4ccccc4C(F)(F)F)c(C(N)=O)s3)c2c1`: the Inhibition was 90% in test [1], 8% in test [2] and 0% in test [3].

For `Cl.O=C(Nc1ccc(Cl)c(Cl)c1)N1CCc2ccc(OCCCN3CCCCC3)cc2CC1`, the Inhibition was 92% in test [1], 0% in test [2] and 27% in test [3].

Take `CN(C)CCNc1cc(-c2cccnc2)nc(-c2ccncc2)n1`: the Inhibition was determined as 100% in test [1], 98% in test [2] and 33% in test [3].

For the compound `Cc1ccc(C(=O)Nc2ccc(C)c(OC3CCN(Cc4ccco4)C3)c2)cc1.O=C(O)C(F)(F)F` (stereo not given), the results for the Inhibition in test [1], in test [2] and in test [3] were 90%, 49% and 10%, respectively.

As for `COc1ccc(C(O)CNC(C)CCc2ccccc2)cc1C(F)(F)F.Cl` (stereo not given), the figures for the Inhibition in test [1], in test [2] and in test [3] were 99%, 100% and 3%, respectively.

`Cc1nc(-c2cccc(C(=O)N(Cc3cncn3Cc3cccc(C(F)(F)F)c3)CC3CC3)c2)cs1`: the results for the Inhibition in test [1], in test [2] and in test [3] were 97%, 17% and 7%, respectively.

For `CC(O)C1CCCCN1C(=O)c1ccc(-c2ccc(-c3nc4cc(F)ccc4[nH]3)cc2)cc1` (stereo not given), the Inhibition is 100% in test [1], 99% in test [2] and 43% in test [3].

Consider `CN1CCN(c2ccnc3ccc(NC(=O)Nc4cccc5c(C#N)cccc45)cc23)CC1`, for which the Inhibition was 91% in test [1], 40% in test [2] and 0% in test [3].

For `Clc1ccccc1OCc1ccccn1`, the Inhibition is reported as 85% in test [1], 2% in test [2] and 2% in test [3].

In the case of `O=C(NC1CCCCC1)N(Cc1ccccc1-c1ccc(CNCCc2ccccc2)cc1)C1CCN(Cc2ccccc2)CC1.O=C(O)C(F)(F)F`, the Inhibition is given as 90% in test [1], 92% in test [2] and 96% in test [3].

Take `CCCC1CCNC(C(O)c2ccnc3ccc(OC)cc23)C1.Cl` (stereo not given): the Inhibition in test [1] stood at 98%; in test [2], 78%; in test [3] it was 0%.

`C#Cc1cccc(NC(=O)[C@H](CC2CCCCC2)Nc2ccc(C#N)c3ccccc23)c1.O=C(O)C(F)(F)F`: the Inhibition in test [1] stood at 100%; in test [2], 99%; in test [3], 48%.

As to `COc1cc(CNc2ncc(-c3ccsc3)c(-c3nccs3)n2)cc(OC)c1`, the Inhibition in test [1] is listed as 86%; in test [2] it was 82%; in test [3], 3%.

With `COc1ccc(C2CCN(C#N)C2)cc1OC1CCCC1` (stereo not given), the Inhibition in test [1] is 100%; in test [2] it was 97%; in test [3], 9%.

In the case of `Cc1nc(O)c2c(ccc3ccc(CNc4ccc(C(=O)N[C@@H](CCC(=O)O)C(=O)O)c(F)c4)cc32)n1`, the Inhibition in test [1] came to 96%; in test [2] it was 96%; in test [3], 41%.

For the compound `CCn1c(CN2CCC(C)CC2)nc2cc(NC(=O)c3cccs3)ccc21`, the Inhibition in test [1] came out at 91%; in test [2], 95%; in test [3], 40%.

On to `Cc1cc(NC(=O)NCCN2CCC(NC(=O)c3ccc(Cl)cc3)CC2)c2ccccc2n1`, for which the Inhibition in test [1] is given as 90%; in test [2], 54%; in test [3], 0%.

Turning to `CC(Cl)=CCc1c(C)nc2c(ccc3ccccc32)c1O`, the Inhibition is 96% in test [1], 96% in test [2] and 24% in test [3].

In the case of `CN1CCN(Cc2cccc(-c3ccc4c(Nc5cc(O)c(Cl)cc5F)ccnc4c3)c2)CC1`, the values for the Inhibition in test [1], in test [2] and in test [3] were 100%, 100% and 0%, respectively.

Take `Cc1cccc2nc(-c3cccc(-c4cccc(CN5CCN(c6ccncc6)CC5)c4)c3)[nH]c12.O=C(O)C(F)(F)F`: the Inhibition turned out to be 100% in test [1], 96% in test [2] and 47% in test [3].

On to `Cc1cc(NC(=O)NCCN2CCC(NS(=O)(=O)c3cccc(Br)c3)C2)c2ccccc2n1.O=C(O)C(F)(F)F` (stereo not given), for which the Inhibition is on record as 99% in test [1], 58% in test [2] and 0% in test [3].

As to `CCN(CC)/C(=N/C(=N)Nc1ccc(Cl)c(Cl)c1)NCCCCCCN/C(=N\C(=N)Nc1ccc(Cl)c(Cl)c1)N(CC)CC`, the Inhibition in test [1] is given as 94%; in test [2], 90%; in test [3], 1%.

As to `CCCCN1Cc2c(n(CC(=O)Nc3ccccc3)c3cc(-c4ccccc4)nn3c2=O)C1=O`, the Inhibition was found to be 92% in test [1], 60% in test [2] and 1% in test [3].

On to `CCCC(C)Nc1nc(C)cc(N[C@@H](CC(C)C)C(=O)NC2CCCC2)n1.O=C(O)C(F)(F)F` (stereo not given in full), for which the Inhibition in test [1] was determined as 85%; in test [2], 22%; in test [3] it was 6%.

As to `COc1ccc2nccc([C@@H](O)CN3CCC(NC(=O)C(c4cc5ccccc5o4)N4CCN(C(c5ccccc5)c5ccccc5)CC4)CC3)c2c1` (stereo not given in full), the Inhibition turned out to be 100% in test [1], 100% in test [2] and 18% in test [3].
